Test results taken from PubChem BioAssay (NCI).
This is part of a sample that, as a whole, favours compounds with a hit. Of some 83,000 tested, about 20% had one in any assay.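 Values shown are percent growth following 48 h exposure of cells in 96-well plates to a single concentration of compound; below 10 was considered active.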 Unmarked numbers belong to inactive results. Activity calls are given as the source filed them.

These compounds were tested on MDA-MB-468 breast (assay: NCI-60 one-dose screen, 48 h (100 = growth as untreated, 0 = no growth, -100 = all killed)). Conditions: 10 µM unless noted.
For CCN(CC)CCCOc1cccc2c1C(=O)c1cccc(OCCCN(CC)CC)c1C2=O, the growth was 35.5%. With CCSc1ccc([C@@H]2[C@@H](O)C(=O)N2c2cc(OC)c(OC)c(OC)c2)cc1 the growth was 40.2%. For O=C(/C=C/c1cc(Cl)ccc1Cl)Nc1ncc(Cc2ccc(Cl)cc2)s1, the growth was 23.8%. COc1ccc(C2Nc3nc(SC)nc(N)c3N=C3c4ccccc4CCC32)cc1 (centres undefined) showed a growth of 102%. For O=C(Cn1cc(CN2C(=O)c3ccccc3S2(=O)=O)nn1)Nc1ccc([N+](=O)[O-])cc1Cl, the growth was 103%. O=S(=O)(O)c1ccc2cc(O)ccc2c1 showed a growth of 101%. For Cc1ccc(S(=O)(=O)c2nc(-c3ccccc3)oc2Sc2nc3ccccc3s2)cc1, the growth was 52.1%. In the case of O=C1c2c(O)cc(O)cc2O[C@@H](c2ccc(O)cc2)[C@@H]1c1c(O)cc(O)c2c(=O)cc(-c3ccc(O)c(O)c3)oc12, the growth is reported as 113%. Work on C/C(CC(=O)NNc1ccc([N+](=O)[O-])cc1)=N\Nc1ccc([N+](=O)[O-])cc1 yielded a growth of 97.7%. O=C(O)c1ccc(NC(=O)c2cccc(Nc3ccnc(C(F)(F)F)c3)c2)cc1 gave a growth of 108%. CCN(C(=O)N1CCN(c2cc3c(cc2F)c(=O)c(C(=O)O)cn3C2CC2)CC1)c1nc(-c2ccc(C)cc2)cs1 was tested, and the growth was -0.725% (active). For CSc1nc(NCCN2CCOCC2)c(C#N)c(-c2cccc([N+](=O)[O-])c2)n1, the growth was 113%. O=C1c2c(c3c4cccnc4[nH]c3c3ccc4ccccc4c23)C(=O)N1O gave a growth of 45.5%. For CC(=O)C1=C(O)C=C2Oc3c(C(=O)/C=C/c4ccccc4)c(O)c(C)c(O)c3[C@]2(C)C1=O, the growth was 30.3%. With CC1Cc2c(ncn3c(-c4ccc(F)cc4)nnc23)N(C)c2ccccc21 (centres undefined) the growth was 66%. CCOC(=O)C1=C(NC)OCC1=O gave a growth of 90.7%. COC(=O)CC[C@@H]1O[C@@H](c2ccc(F)cc2)[C@@H](O)[C@H]1O gave a growth of 96.5%. In the case of O=C1C=CC2(NN=C(c3ccccc3)N2c2cccc(Cl)c2)c2cccc(O)c21 (centres undefined), the growth is reported as 76.1%. Work on Cc1cc([N+](=O)[O-])ccc1NC(=O)c1ccc2c(c1)nc(-c1ccccc1)n2C1CCCCC1 yielded a growth of 100%. With CCCOC(=O)C(O)c1ccccc1 (centres undefined) the growth was 102%. O=C(/C=C/c1ccc[nH]1)c1ccc(-n2ccc(C(F)(F)F)n2)c(F)c1 showed a growth of 60.4%. O=C(CSc1nc2sc3c(c2c(=O)n1-c1ccc(Cl)cc1)CCCC3)NNC(=O)Nc1cccc(C(F)(F)F)c1 was tested, and the growth was 8.29% (active). In the case of O=C(NCCc1nccs1)c1cnc2c(S)cccc2c1, the growth is reported as 16.5%. O=C(O)c1c([N+](=O)[O-])cnc2ccccc12 was tested, and the growth was 112%. COc1ccc(C2CC(c3cccc(Nc4ccncc4)c3)=NN2c2cc(Cl)cc(Cl)c2)cc1 (centres undefined) was tested, and the growth was 43.3%. Work on Cn1c(=O)c2c(nc(Br)n2CCC(=O)Nc2ccc(F)cc2)n(C)c1=O yielded a growth of 113%. In the case of CCCC1C(C(=O)OCC)=C(N)Oc2cc(O)ccc21 (centres undefined), the growth is reported as 110%. Nc1ccc2c(O)cc(S(=O)(=O)O)cc2c1 gave a growth of 110%. Work on C=C1C(=O)O[C@H]2[C@H]1CC/C(CNC(=O)/C1=C/CC[C@@]3(C)O[C@H]3[C@H]3OC(=O)C(=C)[C@@H]3CC1)=C\CC[C@@]1(C)O[C@@H]21 yielded a growth of 42.9%. With Fc1cnc(NC2CC2)nc1-c1cnc2ccc(N3CCOCC3)cn12 the growth was -29.6% (active). For CCc1[nH]nc(-c2ccc(OC)cc2)c1-c1ccccc1OCCN(CC)CC, the growth was 87.8%. Work on CC(=O)NNC(=S)N/C=C/c1c(C)ccc([N+](=O)[O-])c1[N+](=O)[O-] yielded a growth of 98.8%. Nc1cc(-c2ccncc2)c[nH]c1=O showed a growth of 117%. For CN(Cc1cnc2nc(N)nc(N)c2n1)c1ccc(C(=O)NC(CCC(=O)O)C(=O)O)cc1 (centres undefined), the growth was 6.99% (active). In the case of Fc1c[c-]c(-c2ccccn2)c(F)c1.Fc1c[c-]c(-c2ccccn2)c(F)c1.[Cl][Pt+].[Cl][Pt+].c1ccc([PH+](C[PH+](c2ccccc2)c2ccccc2)c2ccccc2)cc1, the growth is reported as -2.28% (active). In the case of COc1ccc(-c2nn(-c3cccc(NC(=O)c4ccc5c(c4)OCCO5)c3)cc2-c2ccncc2)cc1Cl, the growth is reported as 26.2%. CN(Cc1ccccc1)c1nc(Cl)c(C2CC(c3ccc4c(c3)OCO4)=NN2c2cc(Cl)cc(Cl)c2)s1 (centres undefined) was tested, and the growth was 103%. For C=C1C(=O)O[C@H]2[C@H]1CC/C(COC(=O)CSCCSCC(=O)OC/C1=C/CC[C@@]3(C)O[C@H]3[C@H]3OC(=O)C(=C)[C@@H]3CC1)=C\CC[C@@]1(C)O[C@@H]21, the growth was -44.7% (active). For Cc1nc2sc(C(=O)Nc3ccccn3)c(N)c2cc1C(C)O (centres undefined), the growth was 38.4%.
